Measurements from PubChem BioAssay.
Unmarked numbers belong to inactive results. For some assays here: Results with a measured potency or affinity are listed apart. Active and inactive are the calls of the source. Unless noted, no rule for the calls is given here.

Experiments:
[1] = antimalarial activity against Dd2 strain (AID 2302;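 active = growth inhibition above 50% at the single 2 µM test dose, taken to imply half-maximal potency below 2 µM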;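 also: 0% = DMSO untreated growth and 100% = chloroquine plus artemisinin killed control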); settings: P. falciparum Dd2 in RBCs, LDH growth readout, 72 h; at 2 µM; stronger effect = higher value
[2] = HepG2 cytotoxicity, primary screen, cytotoxicity control for P. falciparum antimalarial project, cell-based, ATP luminescence (AID 2303;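 active = inhibition above 50%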;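 also: 0% = DMSO wells and 100% = digitonin-killed cells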); settings: HepG2 viability, 24-48 h, at 10 µM, stronger effect = higher value
[3] = target: L-lactate dehydrogenase (Plasmodium falciparum (isolate CDC / Honduras)) (UniProt Q27743); assay: PfLDH activity inhibition – cell lysate, 3D7 strain, counter-screen for P. falciparum growth inhibition project (AID 2304);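 also: 0% = vehicle and 100% = reference inhibitor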; settings: P. falciparum 3D7 crude extract, LDH APAD/NBT absorbance; at 2 µM; stronger effect = higher value
[4] = inhibition of 3D7 malaria parasite growth – strain 3D7 (AID 2306);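 also: 0% = DMSO wells and 100% = chloroquine plus artemisinin control wells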; settings: P. falciparum 3D7 erythrocytic growth, LDH absorbance, 72 h; at 2 µM; stronger effect = higher value
[5] = target: Calcium-dependent protein kinase 1 (Plasmodium falciparum (isolate 3D7)) (UniProt P62344); assay: PfCDPK1 kinase inhibitors, biochemical, TCAMS library (AID 1159585; cut-off not given, nearly all actives have IC50 up to about 0.98 µM;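 also: inhibitors leave more ATP so luminescence rises with inhibition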); settings: recombinant PfCDPK1, Kinase-Glo ATP depletion luminescence
[6] = target: Plasmodium falciparum protein kinase 6 (PK6, PF3D7_1337100) (UniProt Q8IDW1); assay: PfPK6 kinase inhibitors, biochemical, TCAMS library (AID 1159586); settings: recombinant PfPK6, Kinase-Glo ATP depletion luminescence
[7] = target: Protein kinase 7 (PK7), Plasmodium falciparum 3D7 (PF3D7_0213400) (UniProt Q7YTF7); assay: inhibition of Plasmodium PK7 catalytic activity – biochemical, TCAMS antimalarial set, Kinase-Glo luminescence (AID 1159587); settings: recombinant PfPK7, Kinase-Glo ATP depletion luminescence
[8] = target: Calcium-dependent protein kinase 4 (Plasmodium falciparum (isolate 3D7)) (UniProt Q8IBS5); assay: PfCDPK4 kinase inhibitors, biochemical, TCAMS library (AID 1159588; cut-off not given, nearly all actives have IC50 up to about 0.91 µM); settings: recombinant PfCDPK4, Kinase-Glo ATP depletion luminescence
Chain of Calcium-dependent protein kinase 4 (Plasmodium falciparum (isolate 3D7)) (Q8IBS5 whole entry, looked up): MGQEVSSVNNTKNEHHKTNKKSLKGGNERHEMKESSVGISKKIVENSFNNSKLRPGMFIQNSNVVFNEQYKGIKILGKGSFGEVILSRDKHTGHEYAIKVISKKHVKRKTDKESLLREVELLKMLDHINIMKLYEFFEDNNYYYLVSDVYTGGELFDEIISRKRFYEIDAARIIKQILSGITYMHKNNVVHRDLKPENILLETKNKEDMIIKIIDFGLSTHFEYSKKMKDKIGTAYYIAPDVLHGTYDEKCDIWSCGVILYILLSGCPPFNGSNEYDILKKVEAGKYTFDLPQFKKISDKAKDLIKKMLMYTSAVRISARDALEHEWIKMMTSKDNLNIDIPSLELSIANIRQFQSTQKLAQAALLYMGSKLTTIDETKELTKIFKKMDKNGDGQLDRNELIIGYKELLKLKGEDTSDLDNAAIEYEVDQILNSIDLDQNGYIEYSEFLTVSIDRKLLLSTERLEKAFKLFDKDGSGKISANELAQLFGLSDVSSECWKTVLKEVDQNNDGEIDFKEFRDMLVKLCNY

Chain of Calcium-dependent protein kinase 1 (Plasmodium falciparum (isolate 3D7)) (P62344 whole entry, looked up): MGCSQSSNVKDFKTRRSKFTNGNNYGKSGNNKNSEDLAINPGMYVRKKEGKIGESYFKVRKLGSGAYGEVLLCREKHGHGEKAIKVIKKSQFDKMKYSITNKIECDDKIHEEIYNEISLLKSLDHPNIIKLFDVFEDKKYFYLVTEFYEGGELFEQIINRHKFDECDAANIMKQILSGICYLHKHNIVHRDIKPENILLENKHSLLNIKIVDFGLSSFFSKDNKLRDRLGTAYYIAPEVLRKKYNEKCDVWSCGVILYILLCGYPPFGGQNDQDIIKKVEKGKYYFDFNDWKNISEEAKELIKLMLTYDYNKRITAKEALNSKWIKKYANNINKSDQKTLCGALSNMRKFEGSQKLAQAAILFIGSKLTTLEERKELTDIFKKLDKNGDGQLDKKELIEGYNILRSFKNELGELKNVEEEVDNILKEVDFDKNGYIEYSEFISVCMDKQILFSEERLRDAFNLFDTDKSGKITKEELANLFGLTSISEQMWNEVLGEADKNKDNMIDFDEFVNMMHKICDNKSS
Chain of Protein kinase 7 (PK7), Plasmodium falciparum 3D7 (PF3D7_0213400) (Q7YTF7 1-343): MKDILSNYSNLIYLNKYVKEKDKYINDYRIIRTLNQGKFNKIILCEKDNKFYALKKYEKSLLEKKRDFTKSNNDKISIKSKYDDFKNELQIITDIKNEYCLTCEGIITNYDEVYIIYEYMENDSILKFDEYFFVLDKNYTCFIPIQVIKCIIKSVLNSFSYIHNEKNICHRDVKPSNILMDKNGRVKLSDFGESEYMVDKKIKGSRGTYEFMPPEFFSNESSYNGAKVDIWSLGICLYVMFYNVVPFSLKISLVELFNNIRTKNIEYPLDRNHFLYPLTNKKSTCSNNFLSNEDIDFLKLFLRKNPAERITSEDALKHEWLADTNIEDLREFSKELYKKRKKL
Chain of L-lactate dehydrogenase (Plasmodium falciparum (isolate CDC / Honduras)) (Q27743 whole entry, looked up): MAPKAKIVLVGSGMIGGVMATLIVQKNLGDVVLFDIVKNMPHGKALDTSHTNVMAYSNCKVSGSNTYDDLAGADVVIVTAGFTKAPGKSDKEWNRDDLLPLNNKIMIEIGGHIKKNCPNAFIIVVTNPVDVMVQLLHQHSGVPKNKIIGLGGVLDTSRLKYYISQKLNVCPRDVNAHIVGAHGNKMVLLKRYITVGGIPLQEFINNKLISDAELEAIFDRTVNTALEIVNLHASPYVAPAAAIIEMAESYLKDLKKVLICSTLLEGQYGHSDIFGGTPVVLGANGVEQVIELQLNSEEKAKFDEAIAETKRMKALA
Chain of Plasmodium falciparum protein kinase 6 (PK6, PF3D7_1337100) (Q8IDW1 1-305): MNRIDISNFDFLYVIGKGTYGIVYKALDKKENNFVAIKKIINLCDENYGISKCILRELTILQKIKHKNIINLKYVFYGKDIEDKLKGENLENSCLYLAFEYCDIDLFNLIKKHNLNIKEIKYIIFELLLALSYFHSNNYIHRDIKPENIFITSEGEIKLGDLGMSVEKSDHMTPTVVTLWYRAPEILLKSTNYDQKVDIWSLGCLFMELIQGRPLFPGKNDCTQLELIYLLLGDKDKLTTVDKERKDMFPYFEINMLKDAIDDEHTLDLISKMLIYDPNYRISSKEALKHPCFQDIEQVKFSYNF

Compound | growth inhibition [1] | inhibition [2] | inhibition [3] [%] | growth inhibition [4] | outcome [5] | outcome [6] | outcome [7] | outcome [8]
Cc1onc(-c2c(Cl)cccc2Cl)c1C(=O)N1CCc2cc3nccc(N4CCN5CCC[C@H]5C4)c3cc21 | 58% (active) | 3% | -5 | 101% (active) | inactive | inactive | inactive | inactive
CCCNC(=O)C1CCN(C(c2ccc(Cl)cc2)c2ccc(Cl)cc2)CC1 | 96% (active) | 7% | 4 | 98% (active) | inactive | inactive | inactive | inactive
COc1cc(NC(=O)c2c(-c3c(Cl)cccc3Cl)noc2C)c(OC)cc1Cl | 67% (active) | 4% | 0 | 85% (active) | inactive | inactive | inactive | inactive
Cc1ccc(-c2nnc(Nc3ccc(CC(N)=O)cc3)c3ccccc23)cc1S(=O)(=O)NCC1CCCO1 (stereo not given) | 64% (active) | -6% | 6 | 83% (active) | inactive | inactive | inactive | inactive
Cc1ccccc1C1CCN(C2CCC(NC(=O)c3ccc(-c4cccs4)s3)CC2)CC1 (stereo not given) | 54% (active) | 58% (active) | -2 | 101% (active) | inactive | inactive | inactive | inactive
Cc1cccc2[nH]c(-c3ccc(-c4ccc(NC(=O)Nc5ccsc5)cc4)s3)nc12 | 88% (active) | 74% (active) | 2 | 100% (active) | inactive | inactive | inactive | inactive
Cc1cc(N)c2cc(NC(=O)c3cc(C(F)(F)F)cc(C(F)(F)F)c3)ccc2n1 | 99% (active) | 100% (active) | 5 | 102% (active) | inactive | inactive | inactive | inactive
COc1ccc(NC(=O)Nc2ccc(-c3ccccc3)cc2)cc1Cn1cnc(N2CCCNCC2)cc1=O | 38% | 24% | 8 | 101% (active) | inactive | inactive | inactive | inactive
C#CC[C@@H](NC(N)=O)C(=O)O | 0% | 1% | -2 | 97% (active) | inactive | inactive | inactive | inactive
O=C(COc1ccccc1Cl)N1CCc2cc3nccc(N4CCN5CCC[C@H]5C4)c3cc21 | 99% (active) | 4% | -1 | 91% (active) | inactive | inactive | inactive | inactive
CCn1c(-c2nonc2N)nc2cnc(Oc3cccc(NC(=O)c4ccc(OCCN5CCCCC5)cc4)c3)cc21 | 7% | 16% | -1 | 98% (active) | inactive | inactive | inactive | inactive
Cc1[nH]c2ccccc2c1C1CCN(CCCCNC(=O)c2ccc(-c3ccc(C#N)cc3)cc2)CC1 | 97% (active) | 19% | -3 | 101% (active) | inactive | inactive | inactive | inactive
Oc1cc2c(cc1CN1CCN(Cc3cccs3)CC1)CCC2 | 91% (active) | 10% | -7 | 99% (active) | inactive | inactive | inactive | inactive
CCC1(c2ccccc2)N=C(N)N(CCCc2ccccc2)C1=O (stereo not given) | 96% (active) | 17% | 1 | 90% (active) | inactive | inactive | inactive | inactive
c1ccc(Oc2ccc(Nc3ccnc4cc(-c5csc(CN6CCCCC6)n5)ccc34)cc2)nc1 | 95% (active) | 22% | -7 | 100% (active) | inactive | inactive | inactive | inactive
NC(=NCCCCC1CCCCC1)c1cccc(C(N)=NCCCCC2CCCCC2)n1 | 19% | 99% (active) | 3 | 100% (active) | inactive | inactive | inactive | inactive
O=C(Nc1ccc(-c2cccc(-c3nc4ccc(F)cc4[nH]3)c2)cc1)Nc1ccc(Cl)c(Cl)c1 | 24% | 68% (active) | 3 | 99% (active) | inactive | inactive | inactive | inactive
Cn1cc(CN2CCCC(COC(c3ccccc3)c3ccccc3)C2)cn1 (stereo not given) | 99% (active) | 24% | 0 | 99% (active) | inactive | inactive | inactive | inactive
CCNc1cc(C(=O)N[C@@H](Cc2ccccc2)[C@H](O)CNC(C)(C)CCCC(C)C)cc(N2CCCCS2(=O)=O)c1 | 98% (active) | 5% | 2 | 98% (active) | inactive | inactive | inactive | inactive
CN(C)Cc1ccc(O)c(-c2ccc(C(C)(C)C)cc2)n1 | 25% | -1% | -5 | 86% (active) | inactive | inactive | inactive | inactive

Compound | growth inhibition [1] | inhibition [2] | inhibition [3] [%] | growth inhibition [4] | outcome [5] | outcome [6] | outcome [7] | outcome [8]
Cc1ccc(CNC(=O)[C@H](CCCN)Nc2cc(C)nc(NCC3CCCCC3)n2)cc1 | -2% | 1% | 0 | 90% (active) | inactive | inactive | inactive | inactive
CCNc1cc(C(=O)N[C@@H](Cc2ccccc2)[C@H](O)CNC2(CC(C)C)CC2)cc(N2CCCCS2(=O)=O)c1 | 29% | -3% | -5 | 87% (active) | inactive | inactive | inactive | inactive
COc1ccc(-c2nnc(Sc3ccc(C#N)c([N+](=O)[O-])c3)n2CCC(C)C)cc1 | 53% (active) | 15% | 5 | 89% (active) | inactive | inactive | inactive | inactive
Cc1ccc(Nc2nc(-c3ccccn3)cs2)nc1 | 97% (active) | 60% (active) | -8 | 94% (active) | inactive | inactive | inactive | inactive
COc1cc(NC(=O)c2cc3c(C)nn(-c4cccc(C(F)(F)F)c4)c3s2)cc(OC)c1OC | 50% (active) | 0% | 3 | 101% (active) | inactive | inactive | inactive | inactive
CCN(CC)CCN(Cc1ccc(-c2ccc(C(F)(F)F)cc2)cc1)C(=O)Cn1c(CCc2ccc(F)cc2)nc(=O)c2sccc21 | 90% (active) | 100% (active) | -3 | 99% (active) | inactive | inactive | inactive | inactive
Cc1cc(Nc2ccccc2)nc(NCCOc2ccccc2)n1 | 48% | -5% | -1 | 100% (active) | inactive | inactive | inactive | inactive
O=C(c1cc2cccc([N+](=O)[O-])c2[nH]1)N1CCC(CCN2CCC(c3c[nH]c4ccccc34)CC2)CC1 | 24% | 45% | 1 | 89% (active) | inactive | inactive | inactive | inactive
Cc1c[nH]c2cc(/C=C/C(=O)NC3CCC(CCN4CCc5ccc(C#N)cc5CC4)CC3)ccc12 (stereo not given) | 59% (active) | -1% | -2 | 95% (active) | inactive | inactive | inactive | inactive
COc1ccc(Cl)cc1-c1nc(C(=O)NCCN2CCCCC2)c(C)s1 | 10% | 16% | -7 | 97% (active) | inactive | inactive | inactive | inactive
N#Cc1ccc(N2CCN(Cc3ccc(-c4cccc(-c5nc6ccccc6[nH]5)c4)cc3)CC2)nc1 | 29% | 33% | -1 | 95% (active) | inactive | inactive | inactive | inactive
Cc1ccc(C(=O)Nc2ccc(-c3nc4ccccc4[nH]3)cc2)cc1S(=O)(=O)N1CCOCC1 | 16% | 56% (active) | 4 | 90% (active) | inactive | inactive | inactive | inactive
COc1ccc(-c2onc(C(F)(F)F)c2-c2cc3ccccc3o2)c(O)c1 | 15% | 6% | 0 | 93% (active) | inactive | inactive | inactive | inactive
CCOc1ccc(Nc2ccc3nonc3c2S(=O)(=O)Nc2ccc(OCC)cc2)cc1 | 93% (active) | 6% | -2 | 100% (active) | inactive | inactive | inactive | inactive
Cc1cc(-c2ccc(NC(=O)N3CCc4cc(Cl)c(N5CCN(C)CC5)cc43)cc2)ccc1C#N | 83% (active) | 100% (active) | -2 | 101% (active) | inactive | inactive | inactive | inactive
COC(=O)c1c(C#N)c(OC)cc(O)c1CSC[C@@H](CN1CCCCC1)Nc1nc(-c2ccc([N+](=O)[O-])cc2)cs1 | 77% (active) | 8% | -3 | 101% (active) | inactive | inactive | inactive | inactive
O=C(NC1CCN(CCN2CCc3ccccc3CC2)CC1)c1ccc(-c2ccc(C(F)(F)F)cc2)cc1 | 43% | 45% | -4 | 99% (active) | inactive | inactive | inactive | inactive
CC(O)C1CCCCN1C(=O)c1cccc(-c2cccc(-c3nc4ccc(F)cc4[nH]3)c2)c1 (stereo not given) | 99% (active) | 42% | -2 | 101% (active) | inactive | inactive | inactive | inactive
Cc1noc(-c2ccccc2)c1NC(=O)N1CCN(CCCCCCNC(=O)/C=C/c2ccc(Cl)c(Cl)c2)CC1 | 1% | 6% | 2 | 95% (active) | inactive | inactive | inactive | inactive
c1ccc2c(c1)ncc1c3ccccc3[nH]c21 | 36% | -1% | -6 | 95% (active) | inactive | inactive | inactive | inactive
